From the supplement of paper PMC10477191
± gives the standard deviation of the averaged measurements.

system: Drosophila virilis antennal basiconic sensillum AB1; experiment: odor-evoked OSN spike response (post minus pre-stimulus); higher = stronger neuronal excitation; conditions: odor dilution: 10^-4
Description: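 Single sensillum recordings from antennal basiconic sensilla of D. virilis. A 500 ms pulse of odorant (10^-4 in mineral oil or DMSO) was delivered; the response is the change in spike frequency between the 1 s pre- and post-stimulus windows (spikes/s).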

SMILES	odor-evoked OSN spike response [spikes/s]
CC(C)=O [acetone]	73.5 ± 24
